Laboratory results from PubChem BioAssay (Tox21).
Values joined by “and” are separate entries in the source; they are usually repeats but may differ in a detail not shown here. Equal values may be shown once. Results filed as inconclusive are left out. Values without a mark were called inactive. Active and inactive are the calls of the source. Calls follow the shape of the dose curve; as a rule, active = well fitted inhibition curve with a large enough effect in the signal ratio in the repeat runs; inconclusive = weak or mixed curves, or effect the other way; inactive = flat fitted curve, though single readings scatter; the % refers to the signal ratio.

assay: qHTS assay for small molecule disruptors of the mitochondrial membrane potential (AID 720635); details: HepG2 mitochondrial membrane potential, Mito-MPS dye ratio; series mostly up to 83.2 µM; ratio activity, negative = MMP loss: at the top concentration
From the text: U.S. Tox21 Program National Center for Advancing Translational Sciences [NCATS] NIH Chemical Genomics Center [NCGC] U.S. Environmental Protection Agency [EPA] National Institutes of Environmental Health Sciences [NIEHS] National Toxicology Program [NTP] U.S. Food and Drug Administration [FDA] Tox21 Assay Overview: Mitochondrial membrane potential (MMP), one of the parameters for mitochondrial function, is generated by mitochondrial electron transport chain that creates an electrochemical gradient by a series of redox reactions. This gradient drives the synthesis of ATP, a crucial molecule for various cellular processes. Measuring MMP in living cells is commonly used to assess the effect of chemicals on mitochondrial function. […] The dye accumulates in the mitochondria of healthy cells as aggregates, with red fluorescence. The mitochondrial potential collapses and the dye can no longer accumulate in the mitochondria and remains in the cytoplasm in monomers, with green fluorescence.
Tox21 Assay Protocol Summary: 2,000 HepG2 cells in 5 uL/well were dispensed into black, clear-bottom 1536-well plates using a Multidrop Combi (Thermo Scientific) dispenser. The assay plates were incubated overnight at 37C to allow cells to attach to the wells, followed by the transfer of 23 nL compound or DMSO vehicle by a pin tool (Kalypsys). The plates were incubated for 1 hr at 37C and 5% CO2, followed by the addition of 5 uL of 2X Mito-MPS dye (BD Biosciences) into each well using Flying Reagent Dispenser (Aurora Discovery) and then following 30 min incubation at 37C. Fluorescence intensity (490nm excitation and 535nm emission for monomers; and 540nm excitation and 590nm emissions for aggregates) was measured using an Envision plate reader.
% is scaled to controls: 0 for no effect and ±100 for the full control effect; potency is read from the fitted curve at half-maximal effect.

| Compound | ratio activity, negative = MMP loss | Potency |
| --- | --- | --- |
| CN1C[C@@H](NS(=O)(=O)N(C)C)C[C@@H]2c3cccc4c3c(cn4C)C[C@H]21 | 12.6% |  |
| CC(Cl)(Cl)[N+](=O)[O-] | 10.5% |  |
| COc1cccc2c1cc([N+](=O)[O-])c1c(C(=O)O)cc3c(c12)OCO3 |  | 48.6 µM (active) |
| NC(=S)C(N)=S | -5.01% |  |
| Nc1c(Br)cc([N+](=O)[O-])cc1[N+](=O)[O-] |  | 8.73 µM (active) |
| N#CC(CCc1ccc(Cl)cc1)(Cn1cncn1)c1ccccc1 (stereo not given) |  | 48.6 µM (active) |
| CCOP(=O)(OCC)OP(=O)(OCC)OCC | -9.37% |  |
| N#CCNCC#N | 21.2% |  |
| O=NN1CCCCC1 | 14.7% |  |
| COc1cc(OC)nc(NC(=O)NS(=O)(=O)c2ncccc2C(=O)N(C)C)n1 | 10.6% |  |
| OC(Cn1cncn1)(c1ccc(F)cc1)c1ccccc1F (stereo not given) | -25.1% |  |
| O=C(Nc1ccccc1)N(Cc1ccc(Cl)cc1)C1CCCC1 |  | 15.4 µM (active) |
| CCCCN(CCCCO)N=O | 9.83% |  |
| CCN(Cc1ccc(Cl)nc1)/C(=C/[N+](=O)[O-])NC | 17.6% |  |
| O=c1oc2ccccc2c(O)c1C1CCCc2ccccc21 (stereo not given) |  | 13.7 µM (active) |
| COC(C)(C)C | 16.7% |  |
| Nc1ccccc1Cl | 9.66% |  |
| CCC1(c2ccccc2)C(=O)N=C(O)NC1=O (stereo not given) | 8.91% |  |
| [O]=[Cd] | 28.1% |  |
| C=C(C)CN(CC)c1c([N+](=O)[O-])cc(C(F)(F)F)cc1[N+](=O)[O-] |  | 30.6 µM (active) |

| Compound | ratio activity, negative = MMP loss | Potency |
| --- | --- | --- |
| CCOP(=S)(OCC)SCSc1ccc(Cl)cc1 | 7.75% |  |
| NC(=O)O | 8.3% |  |
| CCC/C(=N\OCC)C1=C(O)CC(CC(C)SCC)CC1=O (stereo not given) | 15.5% [at 95.3 µM] |  |
| C[C@@H]1CN(C2CCC(C#N)(c3ccc(F)cc3)CC2)CC[C@]1(C(=O)O)c1ccccc1 (stereo not given in full) | -17% [at 39.1 µM] |  |
| COc1cc(OC)nc(NC(=O)NS(=O)(=O)c2ncccc2OCC(F)(F)F)n1 | 18.6% |  |
| C[C@H]1CCC[C@H](O)CCCCCc2cc(O)cc(O)c2C(=O)O1 |  | 9.44 µM (active) and 6.91 µM (active) |
| CCOP(=S)(OCC)Oc1ncn(-c2ccccc2)n1 |  | 6.86 µM (active) |
| ClCC(Cl)(Cl)Cl | 12.3% [at 95.3 µM] |  |
| CCCCc1ccc(O)cc1 |  | 48.5 µM (active) |
| CNCC(=O)c1ccc(O)c(O)c1 | 9% |  |
| CC1(C)C(=O)NC(=O)NC1=O | 4.31% |  |
| CC1(C(=O)Nc2ccc(O)c(Cl)c2Cl)CCCCC1 |  | 7.7 µM (active) |
| CCCCOP(=O)(O)OCCCC | -12.3% |  |
| COCC(=O)N(c1c(C)cccc1C)N1CCOC1=O | 21.8% |  |
| CCC(C)(C)c1cc(-n2nc3ccccc3n2)c(O)c(C(C)(C)CC)c1 | 9.24% [at 95.3 µM] |  |
| O=[N+]([O-])c1ccc2c3c(cccc13)CC2 |  | 24.3 µM (active) |
| CC1(C)COP(Oc2ccccc2)OC1 | 7.11% |  |
| CCS(=O)(=O)C(C)(C)S(=O)(=O)CC | 7.66% |  |
| CCCSP(=O)(OCC)Oc1ccc(Br)cc1Cl (stereo not given) |  | 1.05 µM (active) |
| CC1=NNC(=O)N(/N=C/c2cccnc2)C1 | 7.92% |  |
